Laboratory results taken from the supplement of paper PMC6522484.
± gives the standard deviation of the averaged measurements.

Assays:
DLD1 [1] = experiment: cell viability (CellTiter-Glo) relative to plate median (fraction of plate median); higher = more viable cells; details: 5 µM; treatment time 24 h; reporter: 7TFP
In short: (§1)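 Each entry is a luminescence signal normalised to the plate median, averaged over independent replicates. The replicate count was two, and the cells were colorectal cancer lines with stable lentiviral TCF/Wnt firefly luciferase reporters exposed to library compounds at a final 5 µM for 24 h. Firefly luciferase and CellTiterGlo were measured on parallel plates.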

HCT116 = experiment: as above; details: 5 µM; treatment time 24 h; reporter: TCF4/Wnt
In short: as §1

SW480 [2] = experiment: as above; details: 5 µM; treatment time 24 h; reporter: 7TFP
In short: as §1

DLD1 [3] = experiment: TCF/Wnt firefly luciferase reporter signal relative to plate median (fraction of plate median); higher = higher Wnt reporter signal; details: 5 µM; treatment time 24 h; reporter: 7TFP
In short: as §1

SW480 [4] = experiment: as above; details: 5 µM; treatment time 24 h; reporter: 7TFP
In short: as §1

Structure (SMILES) | cell viability (DLD1 [1]) | cell viability (HCT116) | cell viability (SW480 [2]) | TCF/Wnt firefly luciferase reporter signal (DLD1 [3]) | TCF/Wnt firefly luciferase reporter signal (SW480 [4])
O=C(CCCN1CCC(O)(c2ccc(Cl)cc2)CC1)c1ccc(F)cc1 | 1 ± 0.021 | 1.075 ± 0.0071 | 0.995 ± 0.078 | 1.08 ± 0.035 | 1.05 ± 0.064
C[C@@H]1O[C@@H](OC[C@H]2O[C@@H](Oc3c(-c4ccc(O)c(O)c4)oc4cc(O)cc(O)c4c3=O)[C@H](O)[C@@H](O)[C@@H]2O)[C@H](O)[C@H](O)[C@H]1O [RUTOSIDE  (rutin)] | 0.972 | 0.881 ± 0.16 | 1.01 ± 0.016 | 1.03 ± 0.042 | 0.769 ± 0.53
NC(CO)C(=O)NNCc1ccc(O)c(O)c1O (stereo not given) | 1.03 ± 0.028 | 1.07 ± 0.13 | 1.02 ± 0.021 | 1.07 ± 0.021 | 1.08 ± 0.021
CC1(C)O[C@H]2[C@H](O)C[C@](O)(C(N)=O)C[C@H]2O1 | 1.08 ± 0.035 | 1.17 ± 0.15 | 1.09 ± 0.021 | 1.07 ± 0.15 | 0.916 ± 0.055
CCCC(=O)Nc1ccc(OCC(O)CNC(C)C)c(C(C)=O)c1 (stereo not given) | 0.942 ± 0.11 | 0.966 ± 0.019 | 0.876 ± 0.1 | 0.957 ± 0.12 | 1.01 ± 0.035
O=C1C[C@@H](c2ccc(O)cc2)Oc2cc(O)cc(O)c21 | 1.045 ± 0.0071 | 1.055 ± 0.0071 | 1.03 | 1.015 ± 0.0071 | 1.04 ± 0.021
C(=C\c1ccccc1)/CN1CCN(C(c2ccccc2)c2ccccc2)CC1 | 0.989 ± 0.072 | 1.09 ± 0.021 | 1.035 ± 0.0071 | 1.17 ± 0.11 | 0.936 ± 0.15
CC(C)CC1NC(=O)C2CCCN2C1=O (single isomer, unassigned; isomere) [Cyclo(leucylprolyl) (Isomere)] | 0.919 ± 0.068 | 0.94 ± 0.016 | 1.02 ± 0.054 | 0.69 ± 0.27 | 1.12 ± 0.064
N=C(N)NC(=O)c1nc(Cl)c(N)nc1N | 0.963 ± 0.067 | 0.988 ± 0.046 | 1.01 ± 0.057 | 0.937 ± 0.024 | 1 ± 0.084
NS(=O)(=O)c1cc2c(cc1C(F)(F)F)NCNS2(=O)=O | 1.02 ± 0.17 | 1.09 ± 0.021 | 1.04 ± 0.057 | 1.12 ± 0.064 | 1.15 ± 0.092
CCCCNS(=O)(=O)c1ccccc1 [N-butylbenzenesulphonamide (AB2)] | 0.978 ± 0.19 | 1 ± 0.022 | 0.964 ± 0.052 | 0.908 ± 0.13 | 0.919 ± 0.14
CC[N+](CC)(CC)CCOc1cccc(OCC[N+](CC)(CC)CC)c1OCC[N+](CC)(CC)CC | 0.9365 ± 0.0021 | 0.972 ± 0.017 | 0.945 ± 0.093 | 0.989 ± 0.1 | 0.873 ± 0.21
C[C@@H]1CC(=O)c2c(ccc3c2C(=O)c2cccc(O)c2C3=O)C1 [Ochromycinone (Isoform A, compound ID 7490)] | 1.06 ± 0.078 | 1.005 ± 0.0071 | 1.02 ± 0.072 | 1 ± 0.023 | 0.997 ± 0.32
COc1ccc(-c2oc3cc(OC)c(OC)c(OC)c3c(=O)c2OC)cc1OC | 0.952 ± 0.028 | 1.1 ± 0.014 | 1.06 ± 0.092 | 0.986 ± 0.049 | 1.06 ± 0.17
Cc1c(N(C)C)c(=O)n(-c2ccccc2)n1C | 0.898 ± 0.025 | 0.981 ± 0.13 | 0.991 ± 0.069 | 1.1 ± 0.028 | 0.821 ± 0.057
C=C1C2=CC(=O)O[C@@H](c3ccoc3)[C@]2(C)CC[C@@H]1[C@@]1(C)C=CC(=O)C(C)(C)[C@@H]1CC(=O)OC | 1.14 ± 0.071 | 1.2 ± 0.092 | 1.12 ± 0.05 | 1.01 ± 0.1 | 0.987 ± 0.033
C/C1=C\CC(C)(C)/C=C/CC2(C)OC2CC1 (stereo not given) | 1.04 ± 0.035 | 0.96 ± 0.099 | 1.03 ± 0.035 | 1.09 ± 0.12 | 0.8895 ± 0.00071
CCN(CC)CCCC(C)Nc1ccnc2cc(Cl)ccc12 (stereo not given) | 1.05 ± 0.096 | 1.04 ± 0.12 | 1.05 ± 0.028 | 0.974 ± 0.024 | 1.045 ± 0.0071
CC(C)CCC[C@@H](C)[C@H]1CC[C@H]2[C@@H]3C[C@@H](O)[C@@]4(O)C[C@@H](O)CC[C@]4(C)[C@H]3CC[C@]12C [CHOLESTAN-3beta,5alpha,6beta-TRIOL] | 0.991 ± 0.041 | 0.924 ± 0.083 | 0.967 ± 0.016 | 0.9 ± 0.086 | 0.891 ± 0.076
C=C[C@@]1(C)CC(=O)[C@@]2(O)[C@](C)(O1)[C@@H](O)[C@@H](O)C1C(C)(C)CC[C@H](O)[C@@]12C (stereo not given in full) | 0.9975 ± 0.0035 | 0.96 ± 0.051 | 1.02 ± 0.014 | 0.923 ± 0.042 | 0.976 ± 0.13
CO/N=C(\C(=O)N[C@@H]1C(=O)N2C(C(=O)O)=C(CSc3nc(=O)c(O)nn3C)CS[C@H]12)c1csc(N)n1 | 1.06 ± 0.071 | 1.06 ± 0.071 | 0.98 ± 0.071 | 1.1 ± 0.14 | 0.96 ± 0.057
CN(C)C(=O)Nc1ccc(Cl)c(Cl)c1 | 0.959 ± 0.035 | 0.989 ± 0.016 | 0.966 ± 0.042 | 1.14 ± 0.099 | 1.15 ± 0.078
COc1ccc2c(=O)ccoc2c1 | 0.979 ± 0.059 | 0.933 ± 0.11 | 0.942 ± 0.0071 | 1.03 ± 0.021 | 1.05 ± 0.1
COc1ccc(CCC(=O)c2c(O)cc(O[C@@H]3O[C@H](CO)[C@@H](O)[C@H](O)[C@H]3O[C@@H]3O[C@@H](C)[C@H](O)[C@@H](O)[C@H]3O)cc2O)cc1O | 0.96 ± 0.085 | 1.01 ± 0.024 | 0.975 ± 0.036 | 0.945 ± 0.079 | 1.04 ± 0.028
CCN(CC)C(=O)c1cccc(C)c1 | 0.954 ± 0.041 | 1.01 ± 0.05 | 0.991 ± 0.028 | 1.03 ± 0.079 | 0.923 ± 0.061
NC(Cn1ccc(=O)c(O)c1)C(=O)O (stereo not given) | 0.987 ± 0.076 | 0.8415 ± 0.00071 | 0.989 ± 0.044 | 0.85 ± 0.016 | 0.947 ± 0.12
N[C@@H](Cc1cc(I)c(Oc2ccc(O)c(I)c2)c(I)c1)C(=O)O | 0.988 ± 0.015 | 0.926 ± 0.012 | 0.969 ± 0.036 | 1.01 ± 0.17 | 0.978 ± 0.0099
